The list is not random: actives were taken first. Their share in the collection is about 2.8%.
WRN inhibitor: blocks human WRN helicase; Q14191; WRN helicase unwinding, fluorescent forked duplex, kinetic; Potency, µM (doses to about 114 µM), usual class: inhibitors; 0.46% of 360,000 active; AID 651768; further: nearly all actives have a fitted effect of over 55% in size
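WRN at 20 nM final preincubated with compound 15 min at room temperature; reaction started with 100 nM fluorophore/quencher forked duplex oligonucleotide and 2 mM ATP final. Unwinding followed kinetically by red fluorescence (ex 525, em 598 nm).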
PI5P4K alpha inh: PI5P4K alpha (human) kinase inhibition; max response, %; P48426; 1.2% of 330,000 active; AID 652105; PI5P4Kalpha enzyme, ADP-Glo luminescence, 60 min; active compounds read low; active means max response of -50% or lower; inconclusive means between -30% and -50%; inactive means -30% or higher; further: value at the top dose of about 77 µM
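Controls without substrate or without enzyme flank wells where PI5P4Kalpha converts substrate using 5 microM ATP (final). Incubation lasts 60 minutes at room temperature; ADP formed is read by ADP-Glo luminescence.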
Pol iota inh: inhibitors of human DNA polymerase iota; Q9UNA4; Pol iota fluorescent replication assay, 10 min; Potency, µM (titrated, usually from 115 µM), most hits filed as inhibitors; 1% of 390,000 active; AID 588590
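Fluorescent replication assay read twice, at 0 min and 10 min after adding 50 nM (final) substrate. Enzyme (10 nM) and compounds were first incubated 15 min at room temperature; enzyme-free buffer wells were negative controls.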
Pol eta inh-1: blocks human DNA polymerase eta activity; Q9Y253; recombinant Pol eta, fluorescent DNA replication assay; Potency, µM (highest dose often 114 µM), hits mostly inhibitors; 1.2% of 390,000 active
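Pol eta (10 nM) was preincubated with compounds for 15 min at room temperature, after which fluorescent replication substrate (50 nM final) was added to start the reaction. Fluorescence was read kinetically at 0 and 10 min.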
Pol kappa inh-1: inhibitors of human DNA polymerase kappa; 0.53% of 400,000 active; AID 588579; Potency, µM (series often up to 107 µM), actives largely listed as inhibitors; purified Pol kappa, fluorescent DNA synthesis assay, 10 min; Q9UBT6
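Kinetic fluorescence screen: compound preincubated 15 min RT with 10 nM enzyme; 50 nM substrate (final) initiates; reads at 0/10 min.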
Pol beta inh: DNA polymerase beta (human) inhibition; P06746; Pol beta primer extension/strand displacement, fluorescence kinetic; Potency, µM (highest dose often 114 µM), most hits filed as inhibitors; 1.3% of 340,000 active; AID 485314
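Homogeneous kinetic assay of primer extension and strand displacement by 10 nM Pol beta, preincubated 15 min at room temperature with compound before 50 nM substrate (final) was added. Read at 0 and 10 min; four-parameter Hill fit.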
PGK validate: blocks T. brucei phosphoglycerate kinase; shares compounds with Pol kappa inh-1; TbPGK coupled GAPDH assay, Kinase-Glo luminescence; Potency, µM (doses to about 57.5 µM), usual class: inhibitors; 79% of 500 active; further: nearly all actives have a fitted effect of over 65% in size
Pol iota confirm: Human Pol iota inhibitor confirmatory assay | Pol iota primer extension, TAMRA/BHQ fluorescence | AID 720496 | 77% of 1,500 active | Potency, µM, actives largely listed as inhibitors | shares compounds with Pol kappa inh-1
Pol kappa inh-2: Pol kappa (human) inhibition, cherry-pick confirmation | purified Pol-kappa, fluorescent strand-displacement substrate | shares compounds with Pol eta inh-1 | 76% of 920 active | Potency, µM, most hits filed as inhibitors
Pol eta inh-2: confirmation of human DNA polymerase eta inhibitors; shares compounds with Pol eta inh-1; Pol eta primer extension, TAMRA/BHQ fluorescence, 10 min; Potency, µM, usual class: inhibitors; 64% of 2,600 active; AID 720502
Hits are given with their value; i = inactive; ? = inconclusive; nt = no result shown; [ ] = remark or other dose. Unless noted, the call rests on the fitted dose curve; in most records, active means well fitted curve in the direction sought with a large enough effect; inconclusive means small, poorly fitted or top-dose-only effect, or another doubt; inactive means no such curve, though single readings can be large; an effect the other way counts as inactive or inconclusive.

SMILES	WRN inhibitor	PI5P4K alpha inh	Pol iota inh	Pol eta inh-1	Pol kappa inh-1	Pol beta inh	Pol iota confirm	Pol eta inh-2	others
COc1ccc(-c2cc(C(F)(F)F)c3c(n2)sc2c(O)cc(=O)[nH]c23)c(OC)c1	?	?	?	13µM	20µM	56µM	67	67
C=CCn1c(SCC(=O)c2ccc(O)c(O)c2)nnc1-c1cccnc1	40µM	-51	7.1µM	4µM	28µM	1.3µM	34	27	PGK validate=3.7µM
NS(=O)(=O)c1ccc(CCNC(=O)COC(=O)c2ccc([N+](=O)[O-])o2)cc1	i	i	35µM	?	i	nt	84	?
O=C(CC(Cl)(Cl)Cl)N1CCN(/[N+]([O-])=N/Oc2ccc([N+](=O)[O-])cc2[N+](=O)[O-])CC1	nt	nt	?	nt	i	nt	nt	nt
Cn1cnc(C(=O)NCc2ccc(CNC(=O)OC(C)(C)C)cc2)c1C(=O)NCc1ccc(CNC(=O)OC(C)(C)C)cc1	i	i	i	i	i	nt	nt	nt
CCSc1nnc(NC(=O)C2CC=CCC2C(=O)O)s1 (stereo unspecified)	i	i	?	20µM	i	32µM	nt	?
O=c1ccc2c(-c3ccccc3)c3ccc(O)cc3oc-2c1	16µM	?	32µM	40µM	?	7.9µM	34	11	Pol kappa inh-2=3
COc1ccc2c(C)c(CCC(=O)NCc3ccccc3Cl)c(=O)oc2c1C	nt	nt	i	i	i	i	nt	nt
Cc1cc(C)cc(N2C(=O)N(Cc3cccc(F)c3)c3ccccc3S2(=O)=O)c1	nt	nt	i	i	i	i	nt	nt
COc1cc(/C=C2\C(=O)ON=C2c2ccccc2)cc(OC)c1OC	i	i	i	i	i	i	nt	nt
Cc1ccnc2nc(C(=O)Nc3nc(-c4ccccn4)cs3)nn12	?	?	50.1µM	79.4µM	?	11.2µM	67	84.9
COc1ccc(CNC(=O)C2CCN(S(=O)(=O)c3ccc4c(ccn4C)c3)CC2)cc1	nt	nt	i	i	i	i	nt	nt
O=C(CN1C(=O)N/C(=C\c2cccn2-c2cccc(C(=O)O)c2)C1=O)Nc1ccc(Cl)cc1	nt	nt	nt	nt	nt	nt	60	?
COc1cccc(-c2nc(-c3ccc(NC(=O)c4ccncc4)cc3)no2)c1	i	i	?	35µM	i	14µM	11	11
CCOc1cc(/C=N/Nc2ccc(S(=O)(=O)Nc3ccccc3C(=O)O)cc2[N+](=O)[O-])cc(Cl)c1O	?	-69	nt	25µM	nt	nt	47	67	Pol kappa inh-2=24
COc1cc(OC)cc(C(=O)Nc2ccccc2-c2nnn(CC(=O)Nc3cc(C)on3)n2)c1	i	i	i	i	i	i	nt	nt
Cc1cc(C)n2c(SCC(=O)N(CCC#N)c3ccc4c(c3)OCCO4)nnc2n1	i[11.6 µM]	-61	nt	20µM	nt	nt	27	48	Pol kappa inh-2=17
COc1cccc2c(=O)c3c([nH]c12)OC(C)(C)C3	i	i	i	i	i	nt	nt	nt
CC(=O)Nc1sc2c(c1-c1nc3ccccc3s1)CN(C(C)C)CC2	nt	nt	13µM	?	50µM	nt	24	nt	Pol kappa inh-2=17
O=C1C=CC(=O)c2c(O)c(N3CCN(CCO)CC3)c(Cl)c(O)c21	32µM	?	5.6µM	1.8µM	22µM	nt	3.4	17	Pol kappa inh-2=17
COC(=O)c1cc(O)cc(OC)c1Oc1cc(C)cc(O)c1C(=O)O	20µM	?	13µM	3.5µM	11µM	3.2µM	13	12	PGK validate=1µM
Oc1ccc(OCc2ccccc2)cc1	nt	nt	nt	nt	i[19.4 µM]	nt	nt	nt
CCn1c(CNC(=O)c2ccccc2Br)nnc1SCC(=O)Nc1nncs1	i	i	i	i	i	i	nt	nt
O=P(Cc1cccc2ccccc12)(c1ccccc1)c1ccccc1	i	i	i	i	i	nt	nt	nt
O=c1[nH]c(/C=C/c2ccc(Cl)cc2Cl)c([N+](=O)[O-])c(=O)[nH]1	i	-78	50µM	20µM	i	32µM	nt	76
SMILES	WRN inhibitor	PI5P4K alpha inh	Pol iota inh	Pol eta inh-1	Pol kappa inh-1	Pol beta inh	Pol iota confirm	Pol eta inh-2	others
CCOC(=O)Cc1csc(SCC(=O)NC2CCS(=O)(=O)C2)n1 (stereo unspecified)	i	i	i	i	i	nt	nt	nt
CCC(Oc1ccc(C)cc1)C(=O)Nc1ccc(S(=O)(=O)Nc2nccs2)cc1 (stereo unspecified)	i	i	i	i	i	?	nt	nt
Oc1ccc2ccccc2c1C=NC12CN3CCN(CN(C3)C1)C2	?	i	20µM	20µM	i	i	?	?
Cc1c(Cl)cccc1NS(=O)(=O)c1ccc2c(c1)C1C=CCC1C(c1ccc(C(=O)O)cc1)N2 (stereo unspecified)	32µM	-102	?	2µM	2.8µM	22µM	38	6.7
Oc1ccc(/C=N/NC(=S)Nc2cccnc2)c(O)c1O	10µM	-96	?	?	2.2µM	?	2.7	3	Pol kappa inh-2=3
COc1cc([C@H]2OC[C@H]3[C@@H]2CO[C@H]3c2ccc(O)c(OC)c2)ccc1O	i	i	i	i	i	nt	nt	nt
COc1cc(/C=C(\C#N)c2nc3ccc(C)cc3[nH]2)ccc1OCc1ccc(C)cc1	nt	nt	?	?	?	?	nt	nt	Pol kappa inh-2=?
c1ccc(COc2ccccc2CNC23CC4CC(CC(C4)C2)C3)cc1	i	i	i	?	i	i	nt	nt
COc1ccc(NC(=O)c2ccccc2OCC(=O)Nc2ccc(Br)cc2)cc1	nt	nt	i	nt	i	nt	nt	nt
CC1COCC(C)N1C1=C(Cl)C(=O)c2ccccc2C1=O (stereo unspecified)	i	-69.7	8.91µM	i	i	nt	42.3	26.9
COc1cc(NS(=O)(=O)c2ccc(NC(=S)NC(=O)/C=C/c3ccc(OC)c(OC)c3)cc2)ncn1	i	i	?	32µM	i	i	38	nt	PGK validate=29µM;Pol kappa inh-2=27
NS(=O)(=O)c1ccc(CCNC(=O)CCS(=O)(=O)c2ccc(Br)cc2)cc1	?	i	i	20µM	i	28µM	38	43
O=C(CN1C(=O)c2ccc([N+](=O)[O-])cc2C1=O)NCc1ccco1	i	i	i	i	i	i	nt	nt
COC1=CC(=O)c2c(ccc3ncnc(N)c23)C1=O	i	i	3.98µM	4.47µM	i	nt	4.23	8.49
Cc1ccc(CN(C(=O)COc2cc(C)c(Cl)c(C)c2)c2ccccn2)o1	nt	nt	i	i	i	?	nt	nt
COc1ccc(-n2c(=O)c3ccccc3c3ccccc3c2=O)cc1	?	i	i	i	i	i	nt	nt
